# In PubChem BioAssay AID602397 (The Scripps Research Institute Molecular Screening Center, 2012):
# Some of the results follow. Values without a mark were called inactive. The rule behind the calls is not given here.
# Experiment: quenching of GFP signal – biochemical, fluorescence, dose response, artefact control for Rin1-Abl interaction inhibitor project, late-stage follow-up (AID 602397)
# Details: GFP fluorescence quenching counterscreen
smiles,measurement,value
CN(Cc1c(F)cccc1Cl)C(=O)CNC(=O)c1ccc2c(c1)OCO2,IC50,> 67.5 µM
